Source: PubChem BioAssay (EPA / NIEHS)
A structure can be active in one record and inactive in another. The source made the active and inactive calls. Rule for the calls: active = hit-call score of the fitted dose curve at least 0.9, where 1 is the maximum; inactive = score below 0.9.

Key:
[1] = target: Transcription factor E2F1 (Homo sapiens) (UniProt Q01094); assay: ATG_E2F_CIS: Attagene CIS-FACTORIAL HepG2 Assay for human E2F Transcription Factor 1 (AID 2282935); conditions: HepG2 Attagene cis-reporter, E2F reporter RNA transcripts; actives raise or lower the signal
In short: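 Multiplexed cis-reporter assay: HepG2, transient transfection, 24 h dosing, mRNA quantitation by labeled RT-PCR and CE.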

[2] = ATG_E_Box_CIS: Attagene CIS-FACTORIAL HepG2 Assay for human Enhancer Box (E-box) (AID 2282936); conditions: HepG2 E-box cis-reporter transcription, actives raise or lower the signal
In short: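 Multiplexed CIS reporter system in transiently transfected HepG2 cells measures native transcription factor activity. Reporter RNA after 24 h exposure is profiled by RT-PCR-capillary electrophoresis.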

[3] = ATG_M_61_CIS: Attagene CIS-FACTORIAL HepG2 Assay for M61 Transcription Factor (Internal Marker) (AID 2282937); conditions: HepG2 Attagene CIS-FACTORIAL M61 internal marker reporter; actives raise or lower the signal
In short: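 This endpoint serves as an internal background control within a multiplexed HepG2 cis-reporter panel. Cells are exposed for 24 h; reporter mRNA is amplified, fluorescently labelled and sized by capillary electrophoresis, with DMSO as negative control.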

[4] = ATG_EGR_CIS: Attagene CIS-FACTORIAL HepG2 Assay for human Early Growth Response 1 (EGR1) (AID 2282938); conditions: HepG2 Attagene CIS-FACTORIAL EGR reporter mRNA; actives raise or lower the signal
In short: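 HepG2, transient MRTU transfection (cis promoters), 24 h compound. RNA → RT (oligo-dT) → PCR → 6-FAM labelling → HpaI cut → CE fluorescence. Bidirectional fit, DMSO baseline.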

[5] = ATG_M_19_CIS: Attagene CIS-FACTORIAL HepG2 Assay for M19 Transcription Factor (Internal Marker) (AID 2282939); conditions: HepG2 Attagene CIS-FACTORIAL M19 internal marker reporter; actives raise or lower the signal
In short: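 Background-control endpoint from a multiplexed HepG2 reporter panel. Cells carrying cis-regulated reporter constructs are treated 24 h, then reporter transcripts are amplified, fluorescently labelled and sized by capillary electrophoresis. DMSO defines baseline.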

[6] = ATG_ERE_CIS: Attagene CIS-FACTORIAL HepG2 Assay for Estrogen Response Element (ERE) (AID 2282940); conditions: HepG2 ERE cis-reporter, Attagene RNA transcript; actives raise or lower the signal
In short: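 Cells used were human hepatoma HepG2, transfected with multiple reporter transcription units under cis-regulatory promoters. Reporter mRNA, read 24 h post-dosing via fluorescent RT-PCR products on capillary electrophoresis, was fitted bidirectionally relative to DMSO.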

[7] = ATG_Ets_CIS: Attagene CIS-FACTORIAL HepG2 Assay for human Erythroblast Transformation Specific (ETS) (AID 2282941); conditions: HepG2 ETS cis-reporter transcription, actives raise or lower the signal
In short: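 Human HepG2 hepatoma cells were transiently transfected with promoter-driven reporter constructs and treated for 24 hours. Reporter transcripts were quantified by RT-PCR with fluorescent primer extension; bidirectional curve fitting used DMSO as reference.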

[8] = target: Hepatocyte nuclear factor 3-beta (Homo sapiens) (UniProt Q9Y261); assay: ATG_FoxA2_CIS: Attagene CIS-FACTORIAL HepG2 Assay for human Forkhead box A2 (FOXA2) (AID 2282942); conditions: HepG2 cis-reporter transcription factor activity, 24 h; actives raise or lower the signal
In short: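 Cells: HepG2, transient multiplex reporter transfection. Exposure 24 h. Detection: reporter-specific RT-PCR, fluorescent labelling, restriction digest, capillary electrophoresis. Analysis: bidirectional curve fit, DMSO as negative control.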

[9] = ATG_FoxO_CIS: Attagene CIS-FACTORIAL HepG2 Assay for human Forkhead box O (FoxO) (AID 2282943); conditions: HepG2 Attagene cis-reporter, FoxO element, mRNA; actives raise or lower the signal
In short: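 HepG2 cells transiently transfected with cis-promoter-driven multiple reporter transcription units; 24 h after chemical dosing, reporter mRNA quantified by RT-PCR, fluorescent primer extension, HpaI digestion and capillary electrophoresis. Bidirectional fitting versus DMSO baseline.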

[10] = ATG_GATA_CIS: Attagene CIS-FACTORIAL HepG2 Assay for human GATA Binding Protein (AID 2282944); conditions: HepG2 GATA cis-element reporter, Attagene multiplex mRNA; actives raise or lower the signal
In short: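 Endogenous transcription factor activity was captured through cis-promoter-driven reporters in transfected HepG2 cells. After 24 h exposure, reporter transcripts were quantified by RT-PCR with fluorescent capillary electrophoresis, and responses fitted both directions against DMSO.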

[11] = ATG_GLI_CIS: Attagene CIS-FACTORIAL HepG2 Assay for human Zinc Finger Protein GLI1 (AID 2282945); conditions: HepG2, Attagene cis-factorial reporter mRNA, GLI element; actives raise or lower the signal
In short: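 HepG2 cells transiently transfected with cis-promoter multiplexed reporter units report endogenous transcription factor activity. After 24 h chemical exposure, reporter mRNA was quantified by RT-PCR, 6-FAM labelling, HpaI digestion and capillary electrophoresis, with bidirectional fitting against DMSO.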

[12] = target: Bile acid receptor (Homo sapiens) (UniProt Q96RI1); assay: ATG_IR1_CIS: Attagene CIS-FACTORIAL HepG2 Assay for human Nuclear Receptor Subfamily 1 Group H Member 4 (NR1H4), IR1 submotif (AID 2282946); conditions: IR1 reporter transcription, actives raise or lower the signal
In short: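 Transient MRTU transfection, HepG2; 24 h dosing; RNA → RT-PCR → 6-FAM primer extension → HpaI digest → capillary electrophoresis fluorescence. Gain/loss of signal fitted relative to DMSO.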

[13] = ATG_GRE_CIS: Attagene CIS-FACTORIAL HepG2 Assay for human Glucocorticoid Response Elements (GRE) (AID 2282947); conditions: HepG2 GRE cis-reporter, Attagene multiplex mRNA; actives raise or lower the signal
In short: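 Following 24 h chemical exposure of transiently transfected HepG2 cells, total RNA was reverse-transcribed and reporter cDNA amplified, fluorescently labelled and sized by capillary electrophoresis. Signal gain or loss was fitted relative to DMSO vehicle.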

[14] = ATG_ISRE_CIS: Attagene CIS-FACTORIAL HepG2 Assay for human Interferon Regulatory Factor 1 (IRF1) binding to an Interferon-Stimulated Response Element (ISRE) (AID 2282948); conditions: HepG2 ISRE cis-reporter (Attagene), mRNA transcription readout; actives raise or lower the signal
In short: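 Cell-based cis-reporter assay; HepG2; 24 h exposure; reporter mRNA by RT-PCR plus capillary electrophoresis fluorescence; activity in either direction scored relative to DMSO.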

[15] = ATG_M_32_CIS: Attagene CIS-FACTORIAL HepG2 Assay for M32 Transcription Factor (Internal Marker) (AID 2282949); conditions: HepG2 Attagene cis-factorial M32 reporter, mRNA; actives raise or lower the signal;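 note: background control marker of the multiplexed CIS panel rather than a real target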
In short: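 HepG2 cells transiently transfected with multiplexed cis-regulated reporter units, dosed 24 h. Reporter mRNA quantified by RT-PCR, 6-FAM labelling, HpaI digestion and capillary electrophoresis; bidirectional fit vs DMSO.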

[16] = ATG_M_06_CIS: Attagene CIS-FACTORIAL HepG2 Assay for M06 Transcription Factor (Internal Marker) (AID 2282950); conditions: HepG2 Attagene CIS-FACTORIAL M06 internal marker reporter; actives raise or lower the signal
In short: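 Steps: transfect HepG2 with multiplexed cis-element reporter constructs; dose chemical 24 h; extract RNA with DNase treatment; reverse-transcribe, PCR-amplify, 6-FAM label, HpaI digest; separate fragments by capillary electrophoresis. Activity fitted both directions versus DMSO.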

[17] = target: Hypoxia-inducible factor 1-alpha (Homo sapiens) (UniProt Q16665); assay: ATG_HIF1a_CIS: Attagene CIS-FACTORIAL HepG2 Assay for human Hypoxia Inducible Factor 1 (HIF1A) (AID 2282951); conditions: HepG2 Attagene cis-factorial HIF1a reporter transcription; actives raise or lower the signal
In short: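 HepG2, transient cis-reporter library, 24 h dosing. RNA → RT (oligo dT) → PCR → 6-FAM primer extension → HpaI → CE. Bidirectional curve fit vs DMSO.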

[18] = target: Hepatocyte nuclear factor 6 (Homo sapiens) (UniProt Q9UBC0); assay: ATG_HNF6_CIS: Attagene CIS-FACTORIAL HepG2 Assay for human Hepatocyte Nuclear Factor 6 (HNF6) (AID 2282952); conditions: HepG2 Attagene cis-factorial HNF6 reporter transcription; actives raise or lower the signal
In short: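 Transiently transfected HepG2 cells expressing cis-regulated reporter transcription units were exposed to chemical for 24 h in a 24-well format. Reporter transcript abundance was determined by fluorescence capillary electrophoresis.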

[19] = target: Heat shock factor protein 1 (Homo sapiens) (UniProt Q00613); assay: ATG_HSE_CIS: Attagene CIS-FACTORIAL HepG2 Assay for human Heat Shock Transcription Factor 1 (HSE) (AID 2282953); conditions: HepG2 HSE cis-reporter, Attagene RNA transcription; actives raise or lower the signal
In short: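 Cells were transfected with cis-element-driven reporter constructs, dosed for 24 h, then total RNA was reverse-transcribed and reporter cDNA amplified, FAM-labelled and digested with HpaI. Fragments were resolved by capillary electrophoresis; gain or loss was fitted against DMSO.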

[20] = ATG_MRE_CIS: Attagene CIS-FACTORIAL HepG2 Assay for human Metal Responsive Element (MRE) (AID 2282954); conditions: HepG2 MRE cis-reporter transcription, Attagene multiplex; actives raise or lower the signal
In short: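 Step one: transfect HepG2 with cis-regulated reporter units. Step two: dose 24 h. Step three: isolate RNA, RT-PCR, 6-FAM label, HpaI digest, capillary electrophoresis. Fit bidirectionally to DMSO.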

Measured: AC50

Chain of Bile acid receptor (Homo sapiens) (Q96RI1 whole entry, looked up): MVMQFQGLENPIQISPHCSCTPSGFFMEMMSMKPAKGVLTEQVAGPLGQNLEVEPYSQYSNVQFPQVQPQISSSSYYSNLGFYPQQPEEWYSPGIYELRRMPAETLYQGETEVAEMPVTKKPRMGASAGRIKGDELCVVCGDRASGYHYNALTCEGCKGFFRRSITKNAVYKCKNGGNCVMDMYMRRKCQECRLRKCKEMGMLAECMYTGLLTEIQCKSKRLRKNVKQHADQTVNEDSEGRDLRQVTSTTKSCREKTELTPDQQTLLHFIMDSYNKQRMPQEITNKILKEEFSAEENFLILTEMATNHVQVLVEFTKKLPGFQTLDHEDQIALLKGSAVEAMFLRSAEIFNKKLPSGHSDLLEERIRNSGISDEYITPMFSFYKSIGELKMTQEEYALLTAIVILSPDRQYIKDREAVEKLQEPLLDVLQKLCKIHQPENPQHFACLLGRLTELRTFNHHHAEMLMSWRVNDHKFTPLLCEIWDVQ
Chain of Hepatocyte nuclear factor 3-beta (Homo sapiens) (Q9Y261 whole entry, looked up): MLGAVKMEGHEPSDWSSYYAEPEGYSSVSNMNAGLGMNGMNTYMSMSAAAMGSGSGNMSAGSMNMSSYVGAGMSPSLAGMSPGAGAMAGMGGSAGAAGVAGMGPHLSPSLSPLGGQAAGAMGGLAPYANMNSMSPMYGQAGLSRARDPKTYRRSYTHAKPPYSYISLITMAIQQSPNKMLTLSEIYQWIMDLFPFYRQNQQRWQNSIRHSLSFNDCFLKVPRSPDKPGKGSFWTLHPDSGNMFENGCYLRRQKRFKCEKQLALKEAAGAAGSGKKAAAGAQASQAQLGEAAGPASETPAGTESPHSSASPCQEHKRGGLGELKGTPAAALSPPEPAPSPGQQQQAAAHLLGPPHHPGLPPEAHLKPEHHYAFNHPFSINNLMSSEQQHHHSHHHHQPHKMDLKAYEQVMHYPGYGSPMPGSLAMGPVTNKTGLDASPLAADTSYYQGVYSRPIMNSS
Chain of Hypoxia-inducible factor 1-alpha (Homo sapiens) (Q16665 whole entry, looked up): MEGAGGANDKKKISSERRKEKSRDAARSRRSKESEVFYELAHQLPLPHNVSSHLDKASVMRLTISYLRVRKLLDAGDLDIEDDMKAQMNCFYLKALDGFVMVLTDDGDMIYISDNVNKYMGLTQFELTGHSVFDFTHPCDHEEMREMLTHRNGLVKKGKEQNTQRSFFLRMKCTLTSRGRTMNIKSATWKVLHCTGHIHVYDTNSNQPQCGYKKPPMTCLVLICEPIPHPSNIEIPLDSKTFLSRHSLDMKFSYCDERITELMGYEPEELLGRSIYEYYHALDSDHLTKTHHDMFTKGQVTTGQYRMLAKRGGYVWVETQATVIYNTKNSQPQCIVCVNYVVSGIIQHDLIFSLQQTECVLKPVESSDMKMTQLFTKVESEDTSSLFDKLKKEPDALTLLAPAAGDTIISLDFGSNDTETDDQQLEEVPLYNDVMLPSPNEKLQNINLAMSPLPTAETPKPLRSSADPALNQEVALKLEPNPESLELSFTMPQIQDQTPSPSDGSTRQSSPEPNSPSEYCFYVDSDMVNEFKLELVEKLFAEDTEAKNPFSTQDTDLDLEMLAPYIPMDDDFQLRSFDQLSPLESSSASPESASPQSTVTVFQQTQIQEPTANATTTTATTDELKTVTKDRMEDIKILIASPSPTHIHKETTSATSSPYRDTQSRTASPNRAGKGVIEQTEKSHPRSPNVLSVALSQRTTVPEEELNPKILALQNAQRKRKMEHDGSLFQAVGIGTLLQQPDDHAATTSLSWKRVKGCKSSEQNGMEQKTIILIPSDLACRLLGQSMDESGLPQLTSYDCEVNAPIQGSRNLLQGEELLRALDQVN
Chain of Transcription factor E2F1 (Homo sapiens) (Q01094 whole entry, looked up): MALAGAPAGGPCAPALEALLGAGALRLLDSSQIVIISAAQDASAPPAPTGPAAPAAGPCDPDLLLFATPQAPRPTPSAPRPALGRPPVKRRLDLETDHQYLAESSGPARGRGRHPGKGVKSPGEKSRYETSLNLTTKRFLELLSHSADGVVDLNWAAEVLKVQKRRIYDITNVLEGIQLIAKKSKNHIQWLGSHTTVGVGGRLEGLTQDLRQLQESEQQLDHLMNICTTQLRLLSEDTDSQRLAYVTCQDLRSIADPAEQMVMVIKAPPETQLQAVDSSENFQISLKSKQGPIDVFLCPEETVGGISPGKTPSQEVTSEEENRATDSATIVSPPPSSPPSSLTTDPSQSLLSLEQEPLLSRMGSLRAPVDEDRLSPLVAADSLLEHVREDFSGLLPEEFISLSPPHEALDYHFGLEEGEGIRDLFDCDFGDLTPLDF
Chain of Hepatocyte nuclear factor 6 (Homo sapiens) (Q9UBC0 whole entry, looked up): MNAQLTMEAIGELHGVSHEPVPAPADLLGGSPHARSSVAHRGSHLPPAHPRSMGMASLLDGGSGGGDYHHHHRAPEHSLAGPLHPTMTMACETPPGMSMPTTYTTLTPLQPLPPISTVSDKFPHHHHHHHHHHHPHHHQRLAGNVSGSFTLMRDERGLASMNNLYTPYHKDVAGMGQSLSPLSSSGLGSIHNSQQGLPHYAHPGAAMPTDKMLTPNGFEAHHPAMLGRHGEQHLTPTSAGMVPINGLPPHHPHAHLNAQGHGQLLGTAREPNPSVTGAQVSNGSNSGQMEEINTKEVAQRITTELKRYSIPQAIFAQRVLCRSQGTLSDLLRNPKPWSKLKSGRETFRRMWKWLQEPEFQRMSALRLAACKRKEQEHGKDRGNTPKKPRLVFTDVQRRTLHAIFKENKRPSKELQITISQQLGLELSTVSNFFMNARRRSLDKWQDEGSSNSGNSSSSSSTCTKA
Chain of Heat shock factor protein 1 (Homo sapiens) (Q00613 whole entry, looked up, the tested form may be a part): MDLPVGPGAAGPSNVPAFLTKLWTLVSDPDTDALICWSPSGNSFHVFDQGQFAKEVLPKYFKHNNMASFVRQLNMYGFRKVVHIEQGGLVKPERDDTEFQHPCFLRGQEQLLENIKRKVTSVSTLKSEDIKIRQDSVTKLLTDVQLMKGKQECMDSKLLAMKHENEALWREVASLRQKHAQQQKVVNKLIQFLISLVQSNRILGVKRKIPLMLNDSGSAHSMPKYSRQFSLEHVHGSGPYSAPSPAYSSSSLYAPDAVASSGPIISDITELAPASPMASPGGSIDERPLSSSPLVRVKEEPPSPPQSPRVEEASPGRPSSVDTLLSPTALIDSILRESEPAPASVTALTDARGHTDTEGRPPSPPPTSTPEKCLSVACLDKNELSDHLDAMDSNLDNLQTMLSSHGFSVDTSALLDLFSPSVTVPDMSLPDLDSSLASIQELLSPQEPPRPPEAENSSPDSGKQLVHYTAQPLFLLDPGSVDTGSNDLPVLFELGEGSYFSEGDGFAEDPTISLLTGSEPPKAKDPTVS

O=C(CBr)OCc1ccccc1
active: [6] 100 µM
inactive: [1] | [2] | [3] | [4] | [5] | [7] | [8] | [9] | [10] | [11] | [12] | [13] | [14] | [15] | [16] | [17] | [18] | [19] | [20]

CCCCC(CC)COP(=O)(Oc1ccccc1)Oc1ccccc1 (stereo not drawn)
active: [4] 57.6 µM | [6] 6.77 µM | [11] 100 µM | [12] 25.6 µM | [17] 100 µM | [20] 50.1 µM
inactive: [1] | [2] | [3] | [5] | [7] | [8] | [9] | [10] | [13] | [14] | [15] | [16] | [18]

O=[N+]([O-])c1cc(Cl)ccc1Cl
inactive: [1] | [2] | [3] | [4] | [5] | [6] | [7] | [8] | [9] | [10] | [11] | [12] | [13] | [14] | [15] | [16] | [17] | [18] | [20]

CC(Cl)CN(C)C (stereo not drawn)
inactive: [1] | [2] | [3] | [4] | [5] | [6] | [7] | [8] | [9] | [10] | [11] | [12] | [13] | [14] | [15] | [16] | [17] | [18] | [19] | [20]

O=C(O)C(F)(F)OC(F)(F)C(F)(F)OC(F)(F)C(=O)O
inactive: [1] | [2] | [3] | [4] | [5] | [6] | [7] | [8] | [9] | [10] | [11] | [12] | [13] | [14] | [15] | [16] | [17] | [18] | [20]

CO/N=C(/C(=O)OC)c1ccccc1COc1ccccc1C
active: [2] 100 µM | [4] 43 µM | [6] 42.9 µM | [17] 100 µM | [20] 100 µM
inactive: [1] | [3] | [5] | [7] | [8] | [9] | [10] | [11] | [12] | [13] | [14] | [15] | [16] | [18]

CCCCOCCOP(=O)(OCCOCCCC)OCCOCCCC
active: [14] 24.7 µM
inactive: [1] | [2] | [3] | [4] | [5] | [6] | [7] | [8] | [9] | [10] | [11] | [13] | [14] | [15] | [16] | [17] | [18] | [19] | [20]

Oc1ccc(I)cc1
inactive: [1] | [2] | [3] | [4] | [5] | [7] | [8] | [9] | [10] | [11] | [12] | [13] | [14] | [15] | [16] | [17] | [18] | [20]
active: [6] 23.7 µM

O=C(O)C(F)(F)OC(F)(F)C(F)(F)OC(F)(F)F
inactive: [1] | [2] | [3] | [4] | [5] | [6] | [7] | [8] | [9] | [10] | [11] | [12] | [13] | [14] | [15] | [16] | [17] | [18] | [19] | [20]

CCOP(=O)(O)C(N)=O
inactive: [1] | [2] | [3] | [4] | [5] | [6] | [7] | [8] | [9] | [10] | [11] | [12] | [13] | [14] | [15] | [16] | [17] | [18] | [20]

CCOc1ccc(C(C)(C)COCc2cccc(Oc3ccccc3)c2)cc1
inactive: [1] | [2] | [3] | [4] | [5] | [6] | [7] | [8] | [9] | [10] | [11] | [12] | [13] | [14] | [15] | [16] | [17] | [18] | [19] | [20]

O=S(=O)(F)C(F)(F)C(F)(F)C(F)(F)C(F)(F)C(F)(F)C(F)(F)C(F)(F)C(F)(F)F
inactive: [1] | [2] | [3] | [4] | [5] | [6] | [7] | [8] | [9] | [10] | [11] | [12] | [13] | [14] | [15] | [16] | [17] | [18] | [19] | [20]

CC(O)C#N (stereo not drawn)
inactive: [1] | [2] | [3] | [4] | [5] | [6] | [7] | [8] | [9] | [10] | [11] | [12] | [13] | [14] | [15] | [16] | [17] | [18] | [20]
